Screening data (PubChem)
Tau FP inhib: qHTS for Inhibitors of Tau Fibril Formation, Fluorescence Polarization; Microtubule-associated protein tau (Homo sapiens), P10636; AID 1468, 2008; Potency, µM (series often up to 57.7 µM), without a hit: at the highest dose activity, negative = inhibition, usual class: inhibitors; actives 0.39% (n = 280,000); K18 P301L tau heparin fibrillization, Alexa594 FP, 6 h; note: potency is the fitted concentration of half-maximal effect; nearly all actives have a fitted effect of over 55% in size
Target sequence (P10636 561-689 P618L limits assumed): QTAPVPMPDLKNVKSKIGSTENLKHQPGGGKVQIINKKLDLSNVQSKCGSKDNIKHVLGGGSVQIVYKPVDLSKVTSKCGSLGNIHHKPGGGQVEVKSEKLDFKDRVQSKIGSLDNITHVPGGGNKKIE
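Quantitative HTS format: compounds meet 15 uM recombinant K18 P301L tau and Alexa 594-tau tracer in 100 mM sodium acetate pH 7; 20 uM heparin triggers fibrillization at 37 C over 6 hr; FP gives the signal.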
FBPA coupling cs: qHTS Assay for Inhibitors of Fructose-1,6-bisphosphate Aldolase from Giardia Lamblia: Coupling assay counterscreen. coupling enzyme system counterscreen, AmpLite Red fluorescence. activity change, negative = inhibition, % at 58.2 µM, hits read low. actives 0.67% (n = 290,000). AID 2472, 2010; in the data active = activity change below about -30%
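Counterscreen lacking aldolase: glyceraldehyde-3-phosphate coupling-enzyme reagent preincubated 10 min at RT with compound (at 57.5 uM final), then substrate/coupling system with AmpLite Red added; fluorescence read at 525/598 nm after 20 min RT.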
Tau fibril ThT: qHTS for Inhibitors of Tau Fibril Formation, Thioflavin T Binding; Potency, µM (doses to about 57.4 µM), without a hit: at the top dose activity, negative = inhibition, actives largely listed as inhibitors; actives 2.1% (n = 270,000); recombinant tau K18 P301L, heparin-induced fibrillization, ThT fluorescence; Microtubule-associated protein tau (Homo sapiens), P10636; note: potency is the fitted concentration of half-maximal effect; nearly all actives have a fitted effect of over 55% in size
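ThT emission at 510 nm, taken 1 hr after adding 30 uM dye, quantifies aggregates formed when 20 uM heparin acts on human tau K18 P301L for 6 hr at 37 C.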
JMJD2E inh: qHTS Assay for Inhibitors of Human Jumonji Domain Containing 2E (JMJD2E). Potency, µM (highest dose often 57.1 µM), for the others: top-dose activity change, negative = inhibition, hits mostly inhibitors. actives 1.6% (n = 230,000). AID 2147, 2009. JMJD2E catalytic domain, FDH-coupled NADH fluorescence (FDH is formaldehyde dehydrogenase);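 note: potency is the fitted concentration of half-maximal effect; 0% = wells with enzyme and -100% = buffer wells without enzyme; nearly all actives have a fitted effect of over 50% in size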
Target sequence (B2RXH2 1-337 limits assumed): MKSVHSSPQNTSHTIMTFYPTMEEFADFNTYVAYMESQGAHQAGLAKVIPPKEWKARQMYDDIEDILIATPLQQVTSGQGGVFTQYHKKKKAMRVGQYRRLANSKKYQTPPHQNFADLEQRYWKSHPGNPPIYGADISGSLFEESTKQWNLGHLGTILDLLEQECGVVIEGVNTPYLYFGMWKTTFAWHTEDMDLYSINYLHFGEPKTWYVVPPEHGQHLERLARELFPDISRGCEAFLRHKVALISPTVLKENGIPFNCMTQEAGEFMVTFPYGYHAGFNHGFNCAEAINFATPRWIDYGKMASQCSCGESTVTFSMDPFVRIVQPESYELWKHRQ
Tau fluor counter: Counterscreen qHTS for Inhibitors of Tau Fibril Formation, Fluorescence Polarization | AID 1463, 2008 | tau K18 P301L Alexa594 fluorescence, heparin fibrillization | actives 0.93% (n = 280,000) | Potency, µM (series often up to 57.7 µM), for the others: at the highest dose activity change, negative = decrease; note: potency is the fitted concentration of half-maximal effect; nearly all actives have a fitted effect of over 55% in size
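Human tau K18 P301L (15 uM unlabeled, 0.24 uM Alexa 594-labeled) in 100 mM sodium acetate pH 7 with 20 uM heparin, 6 hr at 37 C. ThT 30 uM added, 1 hr ambient; Alexa 594 FP and total fluorescence read at 555/632 nm.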
An asterisk follows results filed as active; ? = inconclusive; . = no result shown; ! = not confirmed by another sample; [ ] = dose if it differs, or a comment. A selection: hits, their analogues and other compounds. The true share with any hit is near 3%. Unless noted, calls come from the whole dose curve; as a rule, active = well fitted curve in the direction sought with a large enough effect; inconclusive = small, poorly fitted or top-dose-only effect, or another doubt; inactive = no such curve, though single readings can be large; an effect the other way counts as inactive or inconclusive. Unless noted, % is set by controls: 0 for no effect and ±100 for the full control effect.

SMILES	Tau FP inhib	FBPA coupling cs	Tau fibril ThT	JMJD2E inh	Tau fluor counter
OC(c1ccc(Cl)cc1)(c1cncnc1)c1ccccc1Cl (centres undefined)	.	-2	.	.	.
Cc1c(N=Nc2c(O)[nH]c(=S)[nH]c2=O)c(=O)n(-c2ccccc2)n1C	?	-3	?	-6%	-7%
O=C1/C(=C\c2ccccc2)C[C@@]2(O)[C@H]3Cc4ccc(O)c5c4[C@@]2(CCN3CC2CC2)[C@@H]1O5	?	0	-11%	-4%	7%
CN1CC[C@]2(C)c3cc(O)ccc3N(C)[C@@H]12	.	-69*	.	2.2µM*	.
Oc1ccc(/C=N/NP(=S)(c2ccccc2)c2ccccc2)cc1O	12%	0	?	?	14µM*[quencher]
Cc1cccc(-n2c(/C=C/c3ccccn3)nc3ccccc3c2=O)c1	.	-3	.	.	.
Cc1cc(-c2nc3ccccc3s2)ccc1NC(=O)c1cc(Cl)ccc1Cl	-3%	.	?	.	-12%
CN(C)[C@@H]1C(=O)C(C(N)=O)=C(O)[C@@]2(O)C(=O)C3=C(O)c4c(O)cccc4[C@@](C)(O)[C@H]3[C@H](O)[C@@H]12	11µM*	-20	6.3µM*	?	?
CCOC(=O)c1cc(CC)sc1/N=C/C1C(=O)NC(=S)NC1=O	-10%	-39*	?	-15%	-12%
CCOc1ccc(-n2c(O)c(N=Nc3c(C)n(C)n(-c4ccccc4)c3=O)c(=O)[nH]c2=O)cc1	-7%	0	?	7.9µM*	-18%
COc1cccc(-n2c(/C=C/c3ccc(O)c(O)c3)nc3ccccc3c2=O)c1	10%	-8	?	32µM*	?
C[C@H](CCC(=O)O)[C@H]1CC[C@@H]2[C@H]3CC[C@H]4C[C@H](O)CC[C@]4(C)[C@@H]3CC[C@@]21C	9%	15	-5%	9%	-1%
Cc1ccc(N/N=C/c2c(O)n(-c3ccccc3)c(=O)[nH]c2=O)cc1	?	0	16µM*	-23%	?
COc1ccc(CC2c3cc(OC)c(OC)cc3CCN2C)cc1O (centres undefined)	-6%	-1	-10%	-15%	-6%
O=[N+]([O-])c1ccc(N2CCCC2)c2ccncc12	0%	-15	13µM*	1%	-10%
Cc1o[nH]c(=O)c1CC(N)C(=O)O (centres undefined)	6%	.	-4%	-3%	-1%
CC1=C2C(=O)C3C(CC=C4C[C@@H](O)CC[C@@]43C)[C@@H]2CC[C@]12O[C@@H]1C[C@H](C)CN[C@H]1C2C (some centres undefined)	.	0	.	.	.
C/C(=N\NP(=S)(c1ccccc1)c1ccccc1)c1ccc(O)cc1O	-3%	-5	?	-13%	32µM*[quencher]
C/C1=C\[C@@H](C)C/C=C/[C@H]2[C@@H]3O[C@]3(C)[C@@H](C)[C@H]3[C@H](Cc4c[nH]c5ccccc45)NC(=O)[C@]32C(=O)/C=C/C(=O)[C@@H]1O	-19%	-1	0.89µM*	-1%	?
Oc1ccccc1O	?	.	?	14µM*	?
C[C@@]12CCC3C(CCC4=CC(=O)CC[C@]43C)C1CCC2O (some centres undefined)	-1%	7	?	1%	-9%
Cc1cc(C)cc(OCC(=O)Nc2ccc(-c3nc4ccccc4s3)cc2)c1	-10%	.	?	.	-11%
CCCCn1c(NS(=O)(=O)c2ccc(C)cc2)c(C(=O)OCC)c2nc3ccccc3nc21	2%	-19	-8%	?	3%
CC(=O)C1=C(O)[C@@H]2[C@@H]3c4c[nH]c5cccc(c45)C[C@@H]3C(C)(C)N2C1=O	-8%	2	-14%	13µM*	-9%
NCCc1cc(O)c(O)cc1O	25µM*	-57*	7.1µM*	6.3µM*	10µM*[quencher]
CCn1c(O)c(N=Nc2ccc(S(=O)(=O)N3CCOCC3)cc2)c(=O)n(CC)c1=S	-12%	5	8.9µM*	9%	-28%
C[C@]12CC[C@@H](O)CC1CCC1C2CC[C@]2(C)C(=O)CC[C@@H]12 (some centres undefined)	-5%	.	-17%	1%	-13%
COc1ccc(CNC(=O)/C=C\c2ccc3[nH]cc(CCN(C)C)c3c2)cc1	6%	-1	-12%	?	-18%
Cc1cccc(-n2c(/C=C/c3c[nH]c4ccccc34)nc3ccccc3c2=O)c1	1%	.	?	.	4µM*[quencher]
